Rows were chosen to be rich in hits. Some 12% of all compounds tested hit in one or more screens of this group.
L3MBTL1 inh: blocks human L3MBTL1; Potency, µM (highest dose often 57.1 µM), for inactives: at the top dose activity, negative = inhibition, most hits filed as inhibitors; 230,000 compounds, 0.66% hits; Q9Y468; AlphaScreen L3MBTL1–H3K9me1 peptide binding; also: % is scaled to controls: 0 for no effect and ±100 for the full control effect; nearly all actives have a fitted effect of over 60% in size
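L3MBTL1 (50 nM) pre-complexed 30 min with biotinylated H3(1-15)K9me1 peptide (75 nM), then compounds added for 30 min at room temperature; AlphaScreen streptavidin donor/nickel chelate acceptor beads (10 ug/mL final) read after 30 min dark incubation.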
BAZ2B inh: BAZ2B (human) inhibition | AlphaScreen BAZ2B-H3K14Ac peptide displacement | Potency, µM (top dose mostly 114 µM), for inactives: at the top dose activity change, negative = inhibition, hits mostly inhibitors | 360,000 compounds, 4.4% hits | Q9UIF8; also: % is scaled to controls: 0 for no effect and ±100 for the full control effect; nearly all actives have a fitted effect of over 60% in size
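AlphaScreen luminescence quantifies BAZ2B engagement of H3K14Ac peptide; the protein and biotinylated peptide are both at 50 nM final, buffer PBS pH 7.4 with 0.01% Tween-20, all steps at room temperature.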
JMJD2A Tudor inh: JMJD2A Tudor domain (human) inhibition; O75164; AlphaScreen JMJD2A-Tudor / H3K4me3 peptide binding; Potency, µM (top dose mostly 114 µM), for inactives: at the highest dose activity change, negative = inhibition, hits mostly inhibitors; 390,000 compounds, 4.4% hits; also: % is scaled to controls: 0 for no effect and ±100 for the full control effect; nearly all actives have a fitted effect of over 50% in size
Sfp inh: inhibitors of Bacillus subtilis Sfp phosphopantetheinyl transferase | Q9F4F7 | Biochemical Sfp PPTase activity, qHTS | Potency, µM, inactives show largest response in the series, negative = inhibition, most hits filed as inhibitors | 310,000 compounds, 3.5% hits;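 also: the enzyme is Sfp with the accession as filed and its product quenches rhodamine fluorescence; 0% = enzyme reaction without inhibitor and -100% = no enzyme wells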
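With Hepes-Na pH 7.6 buffer containing 10 mM MgCl2, Sfp (15 nM) modified BHQ-2-YbbR (12.5 uM) using rhodamine-CoA (5 uM). Two reads 30 minutes apart at 525/598 nm yielded each well's rate.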
G9a inh: inhibitors of human histone lysine methyltransferase G9a; 350,000 compounds, 8.8% hits; Potency, µM (series often up to 102 µM), without a hit: top-dose activity, negative = inhibition, actives largely listed as inhibitors; G9a H3K9 monomethylation, AlphaScreen, 2 h; AID 504332; Q96KQ7; also: % is scaled to controls: 0 for no effect and ±100 for the full control effect; nearly all actives have a fitted effect of over 75% in size
Target sequence (Q96KQ7 913-1193 limits assumed): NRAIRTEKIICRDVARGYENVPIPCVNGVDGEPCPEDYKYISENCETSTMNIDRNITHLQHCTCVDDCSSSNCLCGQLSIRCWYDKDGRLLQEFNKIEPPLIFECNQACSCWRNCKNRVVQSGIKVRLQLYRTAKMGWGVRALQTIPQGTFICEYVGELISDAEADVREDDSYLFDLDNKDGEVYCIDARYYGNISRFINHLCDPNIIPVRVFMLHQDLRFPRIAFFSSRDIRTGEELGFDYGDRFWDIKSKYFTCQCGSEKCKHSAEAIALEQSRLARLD
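G9a (20 nM) preincubated 15 min RT with compounds, then 500 nM biotinylated H3K9 peptide and 20 uM SAM added; 2 h RT reaction. Monomethyl-H3K9 product detected by AlphaScreen with anti-H3K9me1 antibody, streptavidin donor and anti-rabbit IgG acceptor beads.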
HP1b binding inh: blocks HP1-beta chromodomain binding to methylated histone tails; P83916; 390,000 compounds, 0.56% hits; AlphaScreen HP1-beta / biotin-H3K9me3 peptide binding; Potency, µM (titrated, usually from 114 µM), without a hit: at the highest dose activity change, negative = inhibition, hits mostly inhibitors; also: nearly all actives have a fitted effect of over 70% in size
Target sequence (P83916 whole entry, looked up): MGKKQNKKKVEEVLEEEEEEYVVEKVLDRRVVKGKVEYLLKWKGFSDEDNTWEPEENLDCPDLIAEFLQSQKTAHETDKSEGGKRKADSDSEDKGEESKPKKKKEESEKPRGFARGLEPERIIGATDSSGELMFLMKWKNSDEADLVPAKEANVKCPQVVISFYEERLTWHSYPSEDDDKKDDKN
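AlphaScreen: HP1-beta (50 nM) preformed 30 min with biotin-H3(1-18)K9me3 peptide (50 nM) in PBS pH 7.4, 0.01% Tween-20. Compound added for 30 min at RT, then streptavidin donor/nickel chelate acceptor beads (10 ug/mL) for 30 min.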
* hit, by the source's call; ! = not confirmed by another sample; [ ] = another dose, or the depositor's remark. Calls follow the shape of the dose curve; as a rule, active = well fitted curve in the direction sought with a large enough effect; inconclusive = small, poorly fitted or top-dose-only effect, or another doubt; inactive = no such curve, though single readings can be large; an effect the other way counts as inactive or inconclusive. Potency is read from the fitted curve at half-maximal effect.

What do the screens show for `CC(=O)[C@]1(O)Cc2c(O)c3c(c(O)c2[C@@H](O[C@H]2C[C@H](N)[C@H](O)[C@H](C)O2)C1)C(=O)c1ccccc1C3=O`?
JMJD2A Tudor inh: inconclusive; Sfp inh: -21%; G9a inh: 13µM*; HP1b binding inh: -38%

What do the screens show for `CCOc1ccc(OCC)c(NC(=O)c2nnn(CC(=O)Nc3cc(Cl)ccc3OC)c2N)c1`?
JMJD2A Tudor inh: -9%; G9a inh: -2%[59 µM]; HP1b binding inh: 14%

What do the screens show for `CCC(c1nnnn1CCc1ccccc1)N1CCN(C(=O)c2ccco2)CC1` (stereo not given)?
L3MBTL1 inh: -3%; BAZ2B inh: 50µM*; JMJD2A Tudor inh: -19%; Sfp inh: 4%; G9a inh: 50µM*; HP1b binding inh: 24%

What do the screens show for `BrC(=C\c1ccccc1)/C=N/Nc1ccc2nncn2n1`?
BAZ2B inh: 45µM*; JMJD2A Tudor inh: inconclusive; Sfp inh: inconclusive; HP1b binding inh: -28%

What do the screens show for `CS(=O)(=O)c1ccc(CNC(=O)C2(C(F)(F)F)C/C(=C\Cc3ccccc3)CCCO2)cc1` (stereo not given)?
JMJD2A Tudor inh: -12%; Sfp inh: -7%; HP1b binding inh: 6%

How did CN(C)/C=C/C=C1C(=O)CCCC1=O do in these assays?
L3MBTL1 inh: 28µM*; BAZ2B inh: 56µM*; JMJD2A Tudor inh: inconclusive; Sfp inh: -3%; G9a inh: inconclusive; HP1b binding inh: inconclusive

What do the screens show for `FC(F)(F)c1ccccc1CNCc1ccc2c(c1)OCO2`?
BAZ2B inh: inconclusive; JMJD2A Tudor inh: 20µM*; Sfp inh: -19%; G9a inh: -63%; HP1b binding inh: inconclusive

Results for Cc1ccc(NC(=O)CSc2nnc(C)c(=O)n2N)c(C)c1 ?
L3MBTL1 inh: inconclusive; BAZ2B inh: 50µM*; JMJD2A Tudor inh: -7%; Sfp inh: -11%; G9a inh: 1.8µM*; HP1b binding inh: 15%

Results for CCCCNC(=O)CCn1c(=O)c2ccccc2n(Cc2cccc(Cl)c2)c1=O ?
BAZ2B inh: 5%; JMJD2A Tudor inh: -6%; G9a inh: 9%[59 µM]; HP1b binding inh: -15%

How did CC(C)(C)C(=O)NCCc1nc2ccccc2n1CCCCOc1ccc(Cl)cc1 do in these assays?
BAZ2B inh: -5%; JMJD2A Tudor inh: -10%; G9a inh: inconclusive; HP1b binding inh: 44%

How did COC(=O)CSC1=C(C#N)C(c2ccc3c(c2)OCO3)C2=C(CCCC2=O)N1 (stereo not given) do in these assays?
BAZ2B inh: 4%; JMJD2A Tudor inh: -3%; Sfp inh: inconclusive; G9a inh: inconclusive; HP1b binding inh: 42%

What do the screens show for `Cc1ccc(C(=O)CC(=O)COc2ccc(Cl)cc2)cc1`?
L3MBTL1 inh: 115%; BAZ2B inh: 236%; JMJD2A Tudor inh: 108%; Sfp inh: 3%; G9a inh: 338%; HP1b binding inh: 339%

What do the screens show for `CCC(Sc1ncccc1C(=O)O)C(=O)N1CCCC1` (stereo not given)?
L3MBTL1 inh: 3%; BAZ2B inh: inconclusive; JMJD2A Tudor inh: 3.5µM*; Sfp inh: 11µM*; G9a inh: inconclusive; HP1b binding inh: 35%

How did COc1ccc(CCNC(=O)CSc2nc3scc(-c4ccccc4)c3c(=O)[nH]2)cc1 do in these assays?
L3MBTL1 inh: 9%; JMJD2A Tudor inh: -15%; HP1b binding inh: 34%

Results for CCCCC1C(=O)N(c2ccccc2)N(c2ccc(O)cc2)C1=O (stereo not given) ?
L3MBTL1 inh: 3%; BAZ2B inh: 5%; JMJD2A Tudor inh: 56µM*; Sfp inh: -22%; G9a inh: 3.5µM*!; HP1b binding inh: inconclusive

What do the screens show for `CCOc1ccc(Nc2ncnc3c2c(-c2ccccc2)cn3-c2cccc(C)c2)cc1`?
BAZ2B inh: inconclusive; JMJD2A Tudor inh: -29%; G9a inh: -16%[59 µM]; HP1b binding inh: 14%
